High-throughput results deposited in PubChem BioAssay by National Center for Advancing Translational Sciences (NCATS).
Only some compounds are listed: those with a hit (about 19% of all), similar ones and a draw of the others.
HT1080NT lethal: qHTS for induction of synthetic lethality in tumor cells producing 2HG: qHTS for the HT-1080-NT fibrosarcoma cell line. HT-1080-NT fibrosarcoma viability, CellTiter-Glo ATP luminescence, 48 h. Potency, µM (top dose mostly 46.1 µM), for the others: at the highest dose activity, negative = less viability, usual class: cytotoxic. actives 1.6% (n = 360,000). AID 686970, 2013;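 further: NT is the 2HG producing partner of a matched IDH1 knockdown line; potency means the concentration at half of the fitted maximal effect; 0% = DMSO-treated cells and -100% = media-only wells without cells; nearly all actives have a fitted effect of over 55% in size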
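Toxicity toward the 2HG-producing NT line was scored as %Activity, normalised to DMSO and no-cell wells, from CellTiter-Glo luminescence after 48 hours' treatment.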
HT1080 IDH1KD tx: qHTS for induction of synthetic lethality in tumor cells producing 2HG: qHTS for the HT-1080-IDH1KD cell line; HT-1080 IDH1 knockdown viability, ATP luminescence, 48 h; Potency, µM (highest dose often 46.1 µM), for the others: at the highest dose activity, negative = toxicity, actives largely listed as cytotoxic; actives 2% (n = 360,000); AID 686971, 2013;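 further: potency means the concentration at half of the fitted maximal effect; 0% = DMSO wells and -100% = cell-free medium wells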
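Using the IDH1-knockdown HT-1080 line run in the same batch and compound series as the NT line, viability after 48 h at 37 °C was determined by CellTiter-Glo luminescence and expressed as % activity.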
TDP1 cell noCPT: qHTS for Inhibitors of human tyrosyl-DNA phosphodiesterase 1 (TDP1): qHTS in cells in absence of CPT; DT40 Tdp1-/- hTDP1 cells, no CPT, ATP luminescence, 48 h; Potency, µM (titrated, usually from 46.2 µM), inactives show at the top dose activity change, negative = growth inhibition, hits mostly inhibitors; actives 15% (n = 420,000); further: potency means the concentration at half of the fitted maximal effect; nearly all actives have a fitted effect of over 55% in size
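Chicken DT40 Tdp1-/- cells complemented with human TDP1, screened without camptothecin (DMSO vehicle only), 400 cells/well. Compounds pin-transferred, cells incubated at 37 °C for at least 48 hr. Growth read as ATP-dependent luminescence (CellTiter-Glo, 30 min at RT).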
ELG1 repair inh: qHTS screen for small molecules that inhibit ELG1-dependent DNA repair in human embryonic kidney (HEK293T) cells expressing luciferase-tagged ELG1; HEK293T ELG1-luciferase reporter, luminescence, 16 h; DNA damage induced by 5-fluorouridine; Potency, µM (highest dose often 46.1 µM), without a hit: top-dose activity change, negative = inhibition, most hits filed as inhibitors; actives 2.3% (n = 330,000); AID 504467, 2011; further: potency means the concentration at half of the fitted maximal effect; nearly all actives have a fitted effect of over 55% in size
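Luminescence from the luciferase reporter, measured 30 min after ONE-Glo reagent at room temperature, was the read-out. Beforehand, 2,000 cells per well were exposed for 16 hr at 37 °C to 5-fluorouridine together with compound or vehicle.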
TDP1 cell CPT: qHTS for Inhibitors of human tyrosyl-DNA phosphodiesterase 1 (TDP1): qHTS in cells in presence of CPT; chicken DT40 Tdp1-/-;hTDP1 cells + 20 nM CPT, ATP luminescence, 48 h; actives 12% (n = 420,000); AID 686979, 2013; Potency, µM (doses to about 46.2 µM), for the others: top-dose activity change, negative = growth inhibition, usual class: inhibitors; further: potency means the concentration at half of the fitted maximal effect; nearly all actives have a fitted effect of over 55% in size
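Chicken DT40 Tdp1-/- cells complemented with human TDP1, 400 cells/well, exposed to compounds plus 20 nM camptothecin for at least 48 h at 37 C; viability read as ATP content by CellTiter-Glo luminescence.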
IL1B secr inh: qHTS for Inhibitors of Inflammasome Signaling: IL-1-beta AlphaLISA Primary Screen. THP-1 LPS/ATP IL-1B secretion, AlphaLISA, 16 h; active compounds read low. activity change, % at 57.5 µM. actives 4.7% (n = 360,000); in the data active means activity change below about -50%; inconclusive means mostly about -30% to -49%
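THP-1 cells pretreated 1 hr with compounds (up to 57.5 uM final), then stimulated with LPS (250 ng/mL final) plus ATP (1.25 mM final); secreted IL-1B measured by AlphaLISA after 16 hr, decreased signal indicating inhibition.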
The depositor's hits bear a star; [ ] = remark or other dose. Unless noted, the call rests on the fitted dose curve; in most records, active means well fitted curve in the direction sought with a large enough effect; inconclusive means small, poorly fitted or top-dose-only effect, or another doubt; inactive means no such curve, though single readings can be large; an effect the other way counts as inactive or inconclusive. Unless noted, on the % scale 0 is the no-effect control and ±100 the full control effect.

For CCCCn1c(O)c(C=NCCCn2ccnc2)c(=O)[nH]c1=O the results were HT1080NT lethal -6%, HT1080 IDH1KD tx 0%, TDP1 cell noCPT 1%, ELG1 repair inh -6%, TDP1 cell CPT -11% and IL1B secr inh 10.
Screening Nc1cc(C(=O)Nc2ccc(Cl)cc2)ccc1N1CC2CC(C1)c1cccc(=O)n1C2 (centres undefined) returned HT1080NT lethal -5%, HT1080 IDH1KD tx -15%, TDP1 cell noCPT 10µM*, ELG1 repair inh inconclusive, TDP1 cell CPT 21µM* and IL1B secr inh -2.
`CC(C)(C)c1cc(C=C(C#N)C#N)cc(C(C)(C)C)c1O` gave HT1080NT lethal 1.2µM*, HT1080 IDH1KD tx 2.1µM*, TDP1 cell noCPT 0.65µM*, ELG1 repair inh -29%, TDP1 cell CPT 0.65µM* and IL1B secr inh -77*.
Screening COc1ccc(CC(C)NCCc2ccc(OC)c(OC)c2)cc1 (centres undefined) returned HT1080NT lethal -17%, HT1080 IDH1KD tx -14%, TDP1 cell noCPT -4%, ELG1 repair inh -4%, TDP1 cell CPT 9% and IL1B secr inh -9.
`Cc1cc(C(=O)OCC(=O)Nc2ccccc2F)c(C)n1C1CC1` gave HT1080NT lethal -3%, HT1080 IDH1KD tx 9%, TDP1 cell noCPT -43%, ELG1 repair inh inconclusive, TDP1 cell CPT inconclusive and IL1B secr inh 12.
`C=C(C)[C@@H]1CC[C@]2(C(=O)O)CC[C@]3(C)C(CCC4[C@@]5(C)CC[C@H](O)C(C)(C)C5CC[C@]43C)C12` (some centres undefined) gave HT1080NT lethal inconclusive, HT1080 IDH1KD tx inconclusive, TDP1 cell noCPT 7.3µM*, ELG1 repair inh 3%, TDP1 cell CPT 6.5µM* and IL1B secr inh 41.
For NCCCCC(NC(CCc1ccccc1)C(=O)O)C(=O)N1CCCC1C(=O)O (centres undefined) the results were TDP1 cell noCPT 5% and TDP1 cell CPT 14%.
Screening Cc1cccc(C)c1-n1nnnc1C(c1cc2ccccc2o1)N1CCC(n2c(=O)[nH]c3ccccc32)CC1 (centres undefined) returned HT1080NT lethal inconclusive, HT1080 IDH1KD tx inconclusive, TDP1 cell noCPT 1.3µM*, TDP1 cell CPT 1.5µM* and IL1B secr inh -23.
Screening COc1cccc(OCc2cc(C(=O)N3C[C@H]4C[C@@H](C3)c3cccc(=O)n3C4)no2)c1 returned HT1080NT lethal 1%, HT1080 IDH1KD tx 20%, TDP1 cell noCPT -2%, ELG1 repair inh inconclusive, TDP1 cell CPT 4% and IL1B secr inh -6.
`CCSc1nc2n(n1)C(c1ccc(Cl)cc1Cl)C(C(=O)Nc1ccccc1C)=C(C)N2` (centres undefined) gave TDP1 cell noCPT 13µM* and TDP1 cell CPT 18µM*.
Screening O=C(Nc1ccc(Cl)cc1)OC1CN2CCC1CC2 (centres undefined) returned HT1080NT lethal -22%, HT1080 IDH1KD tx -21%, TDP1 cell noCPT -29%, ELG1 repair inh inconclusive, TDP1 cell CPT -17% and IL1B secr inh -52*.
CCCCn1nnnc1C(c1cccs1)N1CCC2(CC1)C(=O)NCN2c1ccccc1 (centres undefined) was read as HT1080NT lethal inconclusive, HT1080 IDH1KD tx -27%, TDP1 cell noCPT inconclusive, TDP1 cell CPT inconclusive and IL1B secr inh -25.
Screening O=c1c2ccccc2nc(-c2ccco2)n1-c1ccc(Br)cc1 returned HT1080NT lethal -14%, HT1080 IDH1KD tx -16%, TDP1 cell noCPT 16µM*, ELG1 repair inh 0%, TDP1 cell CPT 12µM* and IL1B secr inh -17.
For CN(C(=O)Cc1ccc(Cl)c(Cl)c1)[C@@H](CN1CCCC1)c1cccc(OCC(=O)O)c1 the results were TDP1 cell noCPT -6% and TDP1 cell CPT 11%.
For NCCCC[C@H](N[C@@H](CCc1ccccc1)C(=O)O)C(=O)N1CCC[C@H]1C(=O)O the results were HT1080NT lethal inconclusive, HT1080 IDH1KD tx 0%, TDP1 cell noCPT inconclusive, ELG1 repair inh 4%, TDP1 cell CPT -2% and IL1B secr inh 5.
Screening COC(=O)C1=C(c2ccc(OC)c(OC)c2)C[C@@H]2CC[C@H]1N2C(=O)NCCO returned HT1080NT lethal 4%, HT1080 IDH1KD tx 4%, TDP1 cell noCPT 1%, ELG1 repair inh 11%, TDP1 cell CPT -3% and IL1B secr inh 26.
For Clc1ccc2c(c1)C(c1ccccc1)=NCc1nncn1-2 the results were TDP1 cell noCPT -27% and TDP1 cell CPT 1%.
Screening CCCN(CCC)C(=O)C(CCC(=O)OCCCN1CCN(CCOC(=O)Cc2c(C)n(C(=O)c3ccc(Cl)cc3)c3ccc(OC)cc23)CC1)NC(=O)c1ccccc1 (centres undefined) returned TDP1 cell noCPT 11µM* and TDP1 cell CPT 13µM*.
Screening CCOCCOC(C)=O returned TDP1 cell noCPT 0%[92.5 µM] and TDP1 cell CPT 6%[92.5 µM].
Screening Cc1cccc(OCC(=O)N2CCN(Cc3ccncc3)CC2)c1 returned HT1080NT lethal 0%, HT1080 IDH1KD tx 13%, TDP1 cell noCPT -7%, ELG1 repair inh 0%, TDP1 cell CPT -23% and IL1B secr inh 11.
CCOC(=O)[C@]12Cc3cc(OC)c(OC)cc3[C@H]1N(Cc1ccccc1)C(=O)c1ccccc12 was read as HT1080NT lethal 0%, HT1080 IDH1KD tx -3%, TDP1 cell noCPT 14µM*, TDP1 cell CPT inconclusive and IL1B secr inh -5.
Screening CCCCC(CC)COP(=O)(OCC(CC)CCCC)OCC(CC)CCCC (centres undefined) returned HT1080NT lethal inconclusive, HT1080 IDH1KD tx -4%, TDP1 cell noCPT inconclusive, ELG1 repair inh inconclusive, TDP1 cell CPT inconclusive and IL1B secr inh -72*.
Screening COC(=O)C1=C(c2cc3ccccc3o2)C[C@@H]2CC[C@H]1N2C(=O)NCc1cccc2ccccc12 returned HT1080NT lethal -1%, HT1080 IDH1KD tx -14%, TDP1 cell noCPT 16µM*, TDP1 cell CPT inconclusive and IL1B secr inh -15.
